# Data from PubChem BioAssay.
# Unmarked numbers belong to inactive results. The source made the active and inactive calls.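 How the source made its calls, unless noted: active means inhibition above 50%; inactive means the rest.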
# Assay: antimalarial activity against Dd2 strain (AID 2302;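 active means growth inhibition above 50% at the single 2 µM test dose, taken to imply half-maximal potency below 2 µM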;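 further: 0% = DMSO untreated growth and 100% = chloroquine plus artemisinin killed control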)
# Conditions: P. falciparum Dd2 in RBCs, LDH growth readout, 72 h; at 2 µM; active compounds read high
row,SMILES,growth inhibition
1,COc1cccc(-n2ncc3c(N/N=C/c4ccc(CN(C)CCN(C)C)cc4)ncnc32)c1,91% (active)
2,COc1cc(Nc2nccc(-c3c(-c4cccc(NC(=O)c5c(F)cccc5F)c4)nn4ncccc34)n2)cc(OC)c1OC,97% (active)
3,Cn1cccc1C(=O)Nc1cccc(-c2nn3ccccc3c2-c2ccnc(Nc3ccc4c(c3)OCCO4)n2)c1,27%
4,O=C(Nc1ccccc1)Nc1cccc(-c2nn3c(OCCN4CCCC4)cccc3c2-c2ccncc2)c1,98% (active)
5,Cc1[nH]nc2ccc(-c3cc(OC[C@@H](N)Cc4ccccc4)cnc3-c3cc4ccccc4s3)cc12,68% (active)
6,NS(=O)(=O)c1cccc(N=Cc2c(O)[nH]c3ccc(S(=O)(=O)Cc4c(Cl)cccc4Cl)cc23)c1,99% (active)
7,CN(c1ccc(NC(=O)Nc2cc(C(C)(C)C)on2)cc1)c1ccnc(NCCN2CCOCC2)n1,18%
8,N#Cc1cnc(Nc2ccc(Oc3ccccc3)cc2)nc1Nc1cccc(S(N)(=O)=O)c1,86% (active)
9,CCn1c(-c2nonc2N)nc2c(-c3cc4ccccc4s3)ncc(C(=O)N3CCC(N)C3)c21 (configuration not stated),66% (active)
10,N#Cc1ccc(C(=O)Nc2cc(-c3cccc(O)c3)cc3[nH]ncc23)cc1,79% (active)
11,CCN(CC)CCNC(=O)c1ccc(N=Cc2c(O)[nH]c3ccc(S(=O)(=O)Cc4c(Cl)cccc4Cl)cc23)cc1,56% (active)
12,CCS(=O)(=O)c1ccc(OC)c(Nc2nccc(-c3c(-c4cccc(NC(=O)c5c(F)cccc5F)c4)nn4ncccc34)n2)c1,88% (active)
13,O=C(O)c1ccc(-c2cnc3ccc(NC4CCC(O)CC4)nn23)cc1 (configuration not stated),90% (active)

# Assay: HepG2 cytotoxicity, primary screen, cytotoxicity control for P. falciparum antimalarial project, cell-based, ATP luminescence (AID 2303);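 further: 0% = DMSO wells and 100% = digitonin-killed cells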
# Conditions: HepG2 viability, 24-48 h, at 10 µM, active compounds read high
row,SMILES,inhibition
1,COc1cccc(-n2ncc3c(N/N=C/c4ccc(CN(C)CCN(C)C)cc4)ncnc32)c1,29%
2,COc1cc(CCNCC(O)c2ccc([N+](=O)[O-])c(OCc3ccccc3)c2)cc(OC)c1OC (configuration not stated),11%
3,O=C(Nc1cccc(Cl)c1)c1cc2ccccc2cc1O,4%
4,CN(C)Cc1ccc(CNC2CCN(Cc3ccccc3Cl)CC2)cc1,23%
5,COc1cc(Nc2nccc(-c3c(-c4cccc(NC(=O)c5c(F)cccc5F)c4)nn4ncccc34)n2)cc(OC)c1OC,96% (active)
6,Cn1cccc1C(=O)Nc1cccc(-c2nn3ccccc3c2-c2ccnc(Nc3ccc4c(c3)OCCO4)n2)c1,12%
7,O=C(Nc1ccccc1)Nc1cccc(-c2nn3c(OCCN4CCCC4)cccc3c2-c2ccncc2)c1,30%
8,COc1cccc(-c2nc(Nc3ccncc3)c3ncn(C)c3n2)c1,14%
9,CO/N=C(\C)c1ccc2c(c1)CCN(CCC1CCC(NC(=O)c3cccc(-c4noc(C)n4)c3)CC1)CC2 (configuration not stated),42%
10,Cc1[nH]nc2ccc(-c3cc(OC[C@@H](N)Cc4ccccc4)cnc3-c3cc4ccccc4s3)cc12,41%
11,Oc1ccc(CCNCCCCCNCCCc2ccc(Cl)cc2)cc1O,22%
12,CCN(CC)CCCN(C(=O)Nc1cc(F)cc(F)c1)c1nc(-c2ccc(F)cc2)cs1,27%
13,CN(C)c1ccc(NC(=O)Nc2ccnc3ccccc23)cc1Br,21%
14,COc1cc(OC)cc(C(=O)Nc2nc(-c3ccc(NC(=O)c4ccccc4)cc3)cs2)c1,16%
15,C[C@@H]1CN(c2ccc3[nH]cc(Sc4ccc(-c5cccs5)cc4)c3c2)C[C@H](C)N1,29%
16,NS(=O)(=O)c1cccc(N=Cc2c(O)[nH]c3ccc(S(=O)(=O)Cc4c(Cl)cccc4Cl)cc23)c1,1%
17,CN(c1ccc(NC(=O)Nc2cc(C(C)(C)C)on2)cc1)c1ccnc(NCCN2CCOCC2)n1,51% (active)
18,N#Cc1cnc(Nc2ccc(Oc3ccccc3)cc2)nc1Nc1cccc(S(N)(=O)=O)c1,74% (active)
19,CNC(=O)c1ccc(/C=C/C(=O)N2CCc3ccc(-c4ccccc4)cc3C2c2cccc(C(F)(F)F)c2)cc1 (configuration not stated),9%
20,CCn1c(-c2nonc2N)nc2c(-c3cc4ccccc4s3)ncc(C(=O)N3CCC(N)C3)c21 (configuration not stated),99% (active)
21,N#Cc1ccc(C(=O)Nc2cc(-c3cccc(O)c3)cc3[nH]ncc23)cc1,15%
22,O=C(Nc1ccc(OC2CCN(CC3CC3)CC2)c(Cl)c1)c1ccc2ncccc2c1,19%
23,CCN(CC)CCNC(=O)c1ccc(N=Cc2c(O)[nH]c3ccc(S(=O)(=O)Cc4c(Cl)cccc4Cl)cc23)cc1,25%
24,CCS(=O)(=O)c1ccc(OC)c(Nc2nccc(-c3c(-c4cccc(NC(=O)c5c(F)cccc5F)c4)nn4ncccc34)n2)c1,27%
25,COc1ccc(NC(=O)c2ccc(-c3cccc(OCc4ccccc4)c3)cc2)cc1N1CCN(C)CC1,29%
26,Brc1ccsc1-c1nc(NC2CCN(Cc3ccccc3)CC2)no1,0%
27,CCCCNC(=O)C1CCCN(C(=O)c2ccc(O)c(-c3ccc(Cl)c(Cl)c3)c2)C1 (configuration not stated),3%
28,CCc1cc(-c2n[nH]c(C(F)(F)F)c2-c2ccccc2)c(O)cc1OC,9%
29,O=C(O)c1ccc(-c2cnc3ccc(NC4CCC(O)CC4)nn23)cc1 (configuration not stated),9%
